The values that follow come from PubChem BioAssay (EPA / NIEHS).

Assay [1] can be described thus: ATG_E_Box_CIS: Attagene CIS-FACTORIAL HepG2 Assay for human Enhancer Box (E-box) (AID 2282936). The settings on record: HepG2 E-box cis-reporter transcription, actives raise or lower the signal. The procedure, abridged: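 Endogenous transcription factor activity was sensed in human HepG2 liver cells through transfected cis-promoter reporter units. After 24 h of dosing, total RNA was reverse-transcribed and reporter cDNA resolved by capillary electrophoresis.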

A short description of assay [2]: ATG_M_61_CIS: Attagene CIS-FACTORIAL HepG2 Assay for M61 Transcription Factor (Internal Marker) (AID 2282937). The settings on record: HepG2 Attagene CIS-FACTORIAL M61 internal marker reporter; actives raise or lower the signal. In outline:
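Using transiently transfected HepG2 liver cells, reporter transcript levels were assessed 24 h post-dosing by RT-PCR and capillary electrophoresis. Changes in either direction were fitted relative to DMSO controls.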

Assay [3] is described as follows: ATG_EGR_CIS: Attagene CIS-FACTORIAL HepG2 Assay for human Early Growth Response 1 (EGR1) (AID 2282938). The settings on record: HepG2 Attagene CIS-FACTORIAL EGR reporter mRNA; actives raise or lower the signal. In outline: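 Fluorescent capillary-electrophoresis signal of reporter cDNA fragments serves as read-out. HepG2 cells bear transiently transfected cis-promoter reporter units and are exposed 24 h; gain- or loss-of-signal is fitted against DMSO.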

A short description of assay [4]: ATG_M_19_CIS: Attagene CIS-FACTORIAL HepG2 Assay for M19 Transcription Factor (Internal Marker) (AID 2282939). As to conditions: HepG2 Attagene CIS-FACTORIAL M19 internal marker reporter; actives raise or lower the signal. The procedure, abridged: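 HepG2 cells transiently transfected with cis-regulated multiple reporter transcription units were dosed for 24 h; reporter mRNA was quantified by RT-PCR, 6-FAM primer-extension labelling, HpaI digestion and capillary electrophoresis, with bidirectional fitting against DMSO baseline.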

Assay [5] is described as follows: ATG_ERE_CIS: Attagene CIS-FACTORIAL HepG2 Assay for Estrogen Response Element (ERE) (AID 2282940). As to conditions: HepG2 ERE cis-reporter, Attagene RNA transcript; actives raise or lower the signal. In outline: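 HepG2 cells transiently transfected with cis-promoter-driven multiplexed reporter transcription units report endogenous TF activity. After 24 h compound exposure, reporter mRNA is quantified by RT-PCR with capillary electrophoresis fluorescence; bidirectional fitting versus DMSO baseline.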

A short description of assay [6]: ATG_Ets_CIS: Attagene CIS-FACTORIAL HepG2 Assay for human Erythroblast Transformation Specific (ETS) (AID 2282941). The settings on record: HepG2 ETS cis-reporter transcription; AC50: actives raise or lower the signal unless noted; outcome: actives raise or lower the signal unless noted. In outline: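 Cis-regulated reporter mRNA induction in HepG2 (transient transfection), 24 h exposure, RT-PCR plus capillary electrophoresis detection; DMSO serves as negative control and baseline.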

The target in assay [7] is Hepatocyte nuclear factor 3-beta (Homo sapiens) (UniProt Q9Y261). The assay is described as follows: ATG_FoxA2_CIS: Attagene CIS-FACTORIAL HepG2 Assay for human Forkhead box A2 (FOXA2) (AID 2282942). As to conditions: HepG2 cis-reporter transcription factor activity, 24 h; actives raise or lower the signal. The procedure, abridged: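 Fluorescence signal of reporter cDNA fragments, separated by capillary electrophoresis, reflects endogenous transcription factor activity in transfected HepG2 after 24 h. Both increases and decreases fitted against DMSO.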

Assay [8] in a line: ATG_FoxO_CIS: Attagene CIS-FACTORIAL HepG2 Assay for human Forkhead box O (FoxO) (AID 2282943). As to conditions: HepG2 Attagene cis-reporter, FoxO element, mRNA; actives raise or lower the signal. The procedure, abridged:
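Values reflect reporter mRNA induction or loss in HepG2 cells 24 h post-dosing, fitted bidirectionally with DMSO as negative control and baseline. Detection used RT-PCR and fluorescence capillary electrophoresis.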

Assay [9] in a line: ATG_GATA_CIS: Attagene CIS-FACTORIAL HepG2 Assay for human GATA Binding Protein (AID 2282944). As to conditions: HepG2 GATA cis-element reporter, Attagene multiplex mRNA; actives raise or lower the signal. In outline: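 HepG2 cells transiently transfected with multiplexed cis-element reporter units reflecting endogenous transcription factor activity; reporter mRNA measured after 24 h dosing by RT-PCR, 6-FAM labeling, HpaI digestion and capillary electrophoresis. Bidirectional fitting versus DMSO baseline.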

A short description of assay [10]: ATG_GLI_CIS: Attagene CIS-FACTORIAL HepG2 Assay for human Zinc Finger Protein GLI1 (AID 2282945). As to conditions: HepG2, Attagene cis-factorial reporter mRNA, GLI element; actives raise or lower the signal. In outline: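 HepG2 cells transiently transfected with cis-promoter multiplexed reporter units report endogenous transcription factor activity. After 24 h chemical exposure, reporter mRNA was quantified by RT-PCR, 6-FAM labelling, HpaI digestion and capillary electrophoresis, with bidirectional fitting against DMSO.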

Assay [11] has as its target Bile acid receptor (Homo sapiens) (UniProt Q96RI1). The assay is described as follows: ATG_IR1_CIS: Attagene CIS-FACTORIAL HepG2 Assay for human Nuclear Receptor Subfamily 1 Group H Member 4 (NR1H4), IR1 submotif (AID 2282946). As to conditions: IR1 reporter transcription, actives raise or lower the signal. In outline: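 Readout: reporter transcript levels by RT-PCR with fluorescent capillary electrophoresis, from HepG2 cells transiently transfected with multiplexed cis-regulated reporters and dosed 24 h. Gain- or loss-of-signal fitted versus DMSO negative control.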

A short description of assay [12]: ATG_GRE_CIS: Attagene CIS-FACTORIAL HepG2 Assay for human Glucocorticoid Response Elements (GRE) (AID 2282947). The settings on record: HepG2 GRE cis-reporter, Attagene multiplex mRNA; AC50: actives raise or lower the signal unless noted; outcome: actives raise or lower the signal unless noted. In outline:
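Cells (HepG2) bearing transfected cis-promoter reporter transcription units were treated with chemical for 24 hours. Reporter mRNA was measured via RT-PCR with capillary electrophoresis, and activity was fitted in both directions relative to DMSO.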

Assay [13] is described as follows: ATG_ISRE_CIS: Attagene CIS-FACTORIAL HepG2 Assay for human Interferon Regulatory Factor 1 (IRF1) binding to an Interferon-Stimulated Response Element (ISRE) (AID 2282948). The settings on record: HepG2 ISRE cis-reporter (Attagene), mRNA transcription readout; actives raise or lower the signal. The procedure, abridged: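 Multiplexed mRNA reporter readout in human liver HepG2 cells: cis-element-driven reporters transfected, compound added for 24 h, transcripts amplified, fluorescently labelled and sized by capillary electrophoresis; curve fitting bidirectional against DMSO.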

Assay [14] in a line: ATG_M_32_CIS: Attagene CIS-FACTORIAL HepG2 Assay for M32 Transcription Factor (Internal Marker) (AID 2282949).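 Further: background control marker of the multiplexed CIS panel rather than a real target.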 The settings on record: HepG2 Attagene cis-factorial M32 reporter, mRNA; actives raise or lower the signal. The procedure, abridged:
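HepG2 transfectants (cis-regulated reporter transcription units) dosed 24 h. Reporter mRNA by RT-PCR plus CE, analysed as gain or loss relative to DMSO.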

The nature of assay [15]: ATG_M_06_CIS: Attagene CIS-FACTORIAL HepG2 Assay for M06 Transcription Factor (Internal Marker) (AID 2282950). The settings on record: HepG2 Attagene CIS-FACTORIAL M06 internal marker reporter; actives raise or lower the signal. In outline:
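HepG2 cells transiently transfected with cis-regulated multiple reporter transcription units were exposed to chemical for 24 h; reporter mRNA was quantified by RT-PCR, 6-FAM primer labelling, HpaI digestion and capillary electrophoresis, fitted bidirectionally against DMSO.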

Assay [16] addresses Hypoxia-inducible factor 1-alpha (Homo sapiens) (UniProt Q16665). The assay can be described thus: ATG_HIF1a_CIS: Attagene CIS-FACTORIAL HepG2 Assay for human Hypoxia Inducible Factor 1 (HIF1A) (AID 2282951). As to conditions: HepG2 Attagene cis-factorial HIF1a reporter transcription; actives raise or lower the signal. In outline: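 Endogenous-TF cis reporter readout, human HepG2 cells, 24 h incubation; mRNA detected via RT-PCR and capillary electrophoresis fluorescence; DMSO-normalised bidirectional fitting.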

Assay [17] deals with Hepatocyte nuclear factor 6 (Homo sapiens) (UniProt Q9UBC0). The assay can be described thus: ATG_HNF6_CIS: Attagene CIS-FACTORIAL HepG2 Assay for human Hepatocyte Nuclear Factor 6 (HNF6) (AID 2282952). The settings on record: HepG2 Attagene cis-factorial HNF6 reporter transcription; actives raise or lower the signal. In outline: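 Readout: fluorescent reporter-transcript fragments resolved by capillary electrophoresis after RT-PCR, reflecting endogenous factor activity in transfected HepG2. Exposure 24 h. Gain or loss of signal fitted bidirectionally against DMSO.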

The target in assay [18] is Heat shock factor protein 1 (Homo sapiens) (UniProt Q00613). The assay can be described thus: ATG_HSE_CIS: Attagene CIS-FACTORIAL HepG2 Assay for human Heat Shock Transcription Factor 1 (HSE) (AID 2282953). The settings on record: HepG2 HSE cis-reporter, Attagene RNA transcription; actives raise or lower the signal. The procedure, abridged: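 HepG2 cells transiently transfected with multiple reporter transcription units under cis-regulatory promoter control, measuring endogenous transcription factor activity. After 24 h chemical exposure, reporter mRNA quantified by RT-PCR, fluorescent labelling, HpaI digestion and capillary electrophoresis; bidirectional fit versus DMSO.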

Assay [19] is described as follows: ATG_MRE_CIS: Attagene CIS-FACTORIAL HepG2 Assay for human Metal Responsive Element (MRE) (AID 2282954). The settings on record: HepG2 MRE cis-reporter transcription, Attagene multiplex; actives raise or lower the signal. In outline:
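Cells were transfected with cis-promoter reporter transcription units, then dosed for 24 h. RNA was reverse-transcribed, amplified, fluorescently labelled and resolved by capillary electrophoresis, and activity was fitted in both directions relative to DMSO.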

A short description of assay [20]: ATG_PBREM_CIS: Attagene CIS-FACTORIAL HepG2 Assay for human Phenobarbital-responsive Enhancer Module (PBREM) (AID 2282955). The settings on record: HepG2 PBREM cis-reporter, Attagene multiplexed transcription; actives raise or lower the signal. The procedure, abridged: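 Readout: reporter mRNA, fluorescent RT-PCR fragments separated by capillary electrophoresis. System: HepG2 transiently transfected with cis-regulated reporter units. Exposure: 24 h. Analysis: bidirectional, DMSO baseline.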

Values joined by “and” are separate entries in the source; they are usually repeats but may differ in a detail not shown here. Equal values may be shown once. Some structures have more than one record in an assay (separate samples or runs), and their calls can disagree. Active and inactive are the calls of the source. How the source made its calls: active means hit-call score of the fitted dose curve at least 0.9, where 1 is the maximum; inactive means score below 0.9.

Chain of Hepatocyte nuclear factor 3-beta (Homo sapiens) (Q9Y261 whole entry, looked up, the tested form may be a part): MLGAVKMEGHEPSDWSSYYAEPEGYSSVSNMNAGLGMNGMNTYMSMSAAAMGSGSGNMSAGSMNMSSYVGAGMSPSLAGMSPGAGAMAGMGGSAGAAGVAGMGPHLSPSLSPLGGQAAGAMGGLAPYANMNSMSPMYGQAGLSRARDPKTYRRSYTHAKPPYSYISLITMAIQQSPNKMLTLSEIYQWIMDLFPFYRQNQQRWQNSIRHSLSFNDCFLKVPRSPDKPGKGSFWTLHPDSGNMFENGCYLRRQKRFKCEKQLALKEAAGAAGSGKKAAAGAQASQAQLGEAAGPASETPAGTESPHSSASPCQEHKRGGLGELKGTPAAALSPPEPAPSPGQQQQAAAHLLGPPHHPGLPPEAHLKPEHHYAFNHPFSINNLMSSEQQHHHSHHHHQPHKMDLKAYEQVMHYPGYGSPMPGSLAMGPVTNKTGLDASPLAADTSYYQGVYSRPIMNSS
Chain of Hypoxia-inducible factor 1-alpha (Homo sapiens) (Q16665 whole entry, looked up): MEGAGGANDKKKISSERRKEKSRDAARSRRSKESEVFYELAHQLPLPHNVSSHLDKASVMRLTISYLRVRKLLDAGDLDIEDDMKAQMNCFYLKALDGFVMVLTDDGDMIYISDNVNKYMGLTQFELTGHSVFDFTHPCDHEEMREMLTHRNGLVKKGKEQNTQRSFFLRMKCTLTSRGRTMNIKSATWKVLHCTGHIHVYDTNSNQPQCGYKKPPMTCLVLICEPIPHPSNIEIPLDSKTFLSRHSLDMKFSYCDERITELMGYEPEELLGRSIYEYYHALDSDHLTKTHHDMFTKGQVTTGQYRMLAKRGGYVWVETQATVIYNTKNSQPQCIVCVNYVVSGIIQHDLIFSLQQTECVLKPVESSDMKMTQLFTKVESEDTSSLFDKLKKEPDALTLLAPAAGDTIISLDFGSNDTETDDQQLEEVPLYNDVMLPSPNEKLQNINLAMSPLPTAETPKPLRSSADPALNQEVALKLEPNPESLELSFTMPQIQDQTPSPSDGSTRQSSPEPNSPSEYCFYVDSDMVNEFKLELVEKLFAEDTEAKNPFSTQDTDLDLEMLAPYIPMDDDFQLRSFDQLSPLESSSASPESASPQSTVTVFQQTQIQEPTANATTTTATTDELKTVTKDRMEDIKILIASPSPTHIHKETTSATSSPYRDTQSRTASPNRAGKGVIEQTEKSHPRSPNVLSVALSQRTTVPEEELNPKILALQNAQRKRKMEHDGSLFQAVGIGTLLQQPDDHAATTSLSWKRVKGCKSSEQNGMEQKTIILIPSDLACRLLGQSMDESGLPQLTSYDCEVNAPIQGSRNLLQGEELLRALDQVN
Chain of Hepatocyte nuclear factor 6 (Homo sapiens) (Q9UBC0 whole entry, looked up, the tested form may be a part): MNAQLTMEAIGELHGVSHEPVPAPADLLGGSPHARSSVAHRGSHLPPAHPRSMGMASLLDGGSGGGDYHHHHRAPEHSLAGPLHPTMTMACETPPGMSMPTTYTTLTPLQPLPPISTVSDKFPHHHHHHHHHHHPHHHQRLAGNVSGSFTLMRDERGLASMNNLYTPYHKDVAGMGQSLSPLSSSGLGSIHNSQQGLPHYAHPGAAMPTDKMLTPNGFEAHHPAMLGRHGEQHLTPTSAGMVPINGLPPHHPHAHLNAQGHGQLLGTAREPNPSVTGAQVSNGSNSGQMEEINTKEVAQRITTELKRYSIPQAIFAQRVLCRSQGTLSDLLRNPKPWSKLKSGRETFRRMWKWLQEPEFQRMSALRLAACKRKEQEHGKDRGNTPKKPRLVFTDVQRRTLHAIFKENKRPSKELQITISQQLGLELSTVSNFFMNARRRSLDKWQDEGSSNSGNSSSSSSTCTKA
Chain of Heat shock factor protein 1 (Homo sapiens) (Q00613 whole entry, looked up): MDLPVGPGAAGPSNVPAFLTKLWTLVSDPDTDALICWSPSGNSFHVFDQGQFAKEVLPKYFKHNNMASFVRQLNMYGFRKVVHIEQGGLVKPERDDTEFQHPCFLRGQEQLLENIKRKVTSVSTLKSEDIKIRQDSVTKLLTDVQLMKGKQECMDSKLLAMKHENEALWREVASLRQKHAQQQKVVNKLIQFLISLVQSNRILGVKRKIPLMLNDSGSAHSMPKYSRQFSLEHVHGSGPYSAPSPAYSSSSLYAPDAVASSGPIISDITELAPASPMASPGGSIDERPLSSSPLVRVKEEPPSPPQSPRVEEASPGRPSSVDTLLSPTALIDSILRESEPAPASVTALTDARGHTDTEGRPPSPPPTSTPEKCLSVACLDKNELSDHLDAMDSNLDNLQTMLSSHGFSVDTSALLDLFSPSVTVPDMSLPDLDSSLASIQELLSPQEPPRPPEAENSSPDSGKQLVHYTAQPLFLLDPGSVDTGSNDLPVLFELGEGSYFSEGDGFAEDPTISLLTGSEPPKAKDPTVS
Chain of Bile acid receptor (Homo sapiens) (Q96RI1 whole entry, looked up): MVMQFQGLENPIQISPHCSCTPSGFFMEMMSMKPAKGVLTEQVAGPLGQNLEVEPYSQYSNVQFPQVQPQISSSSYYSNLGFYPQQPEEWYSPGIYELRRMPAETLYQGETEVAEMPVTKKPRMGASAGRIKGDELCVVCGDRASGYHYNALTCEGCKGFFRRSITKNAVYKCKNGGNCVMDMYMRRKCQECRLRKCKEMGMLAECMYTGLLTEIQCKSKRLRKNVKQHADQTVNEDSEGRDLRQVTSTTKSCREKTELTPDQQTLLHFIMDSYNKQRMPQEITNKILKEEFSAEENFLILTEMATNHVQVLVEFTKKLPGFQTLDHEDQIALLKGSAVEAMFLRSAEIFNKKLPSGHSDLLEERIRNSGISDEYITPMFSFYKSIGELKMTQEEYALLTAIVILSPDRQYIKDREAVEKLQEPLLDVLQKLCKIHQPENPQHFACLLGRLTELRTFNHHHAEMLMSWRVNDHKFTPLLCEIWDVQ

Turning to `FC(F)=C(F)C(F)(F)C(F)(F)C(F)(F)C(F)F`, the outcome in assay [1], in assay [2], in assay [3], in assay [4], in assay [5] and in assay [6] was inactive. For the same compound, the compound was classed as inactive in assay [7], in assay [8], in assay [9], in assay [10], in assay [11] and in assay [12]. The compound was called inactive in assay [13], in assay [14], in [15], in assay [16], in [17] and in assay [18]. The compound was called inactive in assay [19] and in [20].

`CC(C)(O)C(=O)c1ccccc1`: the result in assay [1], in [2], in assay [3], in assay [4], in assay [5] and in assay [6] was inactive. Also, the compound was classed as inactive in assay [7], in [8], in [9], in [10], in assay [11] and in assay [12]. Further, the outcome in [13], in assay [14], in [15], in assay [16], in assay [17] and in [18] was inactive. Besides, the compound was classed as inactive in assay [19] and in assay [20].

With `c1ccc2c(c1)CCC2`, the result in assay [1], in [2], in assay [3], in [4], in [5] and in assay [6] was inactive. The call in [7], in [8], in assay [9], in [10], in assay [11] and in assay [12] was inactive. The compound was called inactive in assay [13], in assay [14], in assay [15], in [17], in assay [18] and in assay [19]. Besides, the result in [20] was inactive. Besides, in [16], the AC50 was 36.5 µM (active).

With `COC(=O)C(F)(F)C(F)(F)C(F)(F)C(F)(F)C(F)(F)F`, the outcome in assay [1], in [2], in [3], in [4], in assay [5] and in assay [6] was inactive. Besides, the outcome in [7], in [8], in assay [9], in assay [10], in [11] and in assay [12] was inactive. The call in assay [13], in assay [14], in assay [15], in [16], in [17] and in assay [18] was inactive. Moreover, the call in [19] and in [20] was inactive.

As to `Cc1cc(C(C)(C)C)c(O)c(C(C)(C)C)c1`, the AC50 in assay [1] is 56.6 µM (active); in [4], 97.1 µM (active); in assay [6], 33.4 µM (active); in assay [10], 97.4 µM (active); in [11] it was 60 µM (active); in assay [14] it was 53.6 µM (active). The AC50 is 95.9 µM (active) in assay [18]; 52.9 µM (active) and 91.4 µM (active) in assay [19]. The outcome in assay [1], in [2], in assay [3], in assay [4], in assay [6] and in assay [8] was inactive. Further, the compound was classed as inactive in assay [9], in assay [10], in assay [11], in assay [12], in assay [13] and in assay [14]. Also, the call in assay [15], in [16], in assay [17], in assay [18] and in assay [20] was inactive.

For the compound `Clc1ccc2c(Cl)ccnc2c1`, the outcome in assay [1], in assay [2], in [3], in [4], in [5] and in [6] was inactive. In addition, the call in assay [7], in assay [8], in assay [9], in [10], in assay [11] and in assay [12] was inactive. The outcome in assay [13], in [14], in assay [15], in assay [16], in assay [17] and in assay [18] was inactive. The outcome in [19] and in assay [20] was inactive.
